From PubChem BioAssay AID1259313 (Sanford-Burnham Center for Chemical Genomics, 2017)
Out of some 340,000 compounds screened, about 8,500 (2.5%) were called active. This excerpt belongs to a sample that is enriched for actives. Unmarked numbers belong to inactive results.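 How the source made its calls: active means melting temperature shift of at least 10% of the positive control shift, at one fixed dose; inactive means the rest.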

Tested on: Glutamate receptor ionotropic, NMDA 3A (GRIN3A) ligand-binding domain
Assay: NR3A LBD thermal stabilization by compounds – biophysical, differential scanning fluorimetry, uHTS, primary screen (AID 1259313)
Conditions: at 25 µM, active compounds read high, 0% = protein alone, 100% = glycine-bound protein

SMILES	Tm shift relative to glycine control
Cc1ccc(Oc2nc3ccccc3n3c(C)nnc23)cc1	12.7% (active)
O=C(Nc1ccc(S(=O)(=O)N2CCOCC2)cc1)c1ccc2ncsc2c1	23.1% (active)
Fc1cc(F)c2nc(Nc3nc4c(F)cccc4s3)sc2c1	17.3% (active)
CC(C)(C)NC(=O)CN(Cc1cccs1)C(=O)CNS(=O)(=O)c1ccccc1	-2.34%
CCOc1cc(/C=C(\C#N)c2nc(-c3cccs3)c(NC(C)=O)s2)ccc1O	10.9% (active)
Nc1nc(SCC(=O)Nc2ccc(Cl)cc2C(F)(F)F)n[nH]1	0.67%
O=C(CSc1ccccc1)Nc1nnc(/C=C/c2ccccc2)s1	-4.65%
Cc1cccc([C@H]2[C@@H]3C=CC[C@@H](C)[C@@H]3C(=O)N2Cc2ccccc2)c1	0.67%
Cc1ccc(O)c(NC(=S)NC(=O)COc2ccc(Br)cc2)c1	16.9% (active)
CSCCC(NC(=O)c1ccccc1)C(=O)N1CCCCCCC1 (stereo unspecified)	0.17%
CC(=O)NS(=O)(=O)c1ccc(NC(=O)/C=C/c2ccccc2Cl)cc1	-4.31%
CCn1c(SC)nc(O)c(C(c2ccc(OC)c(O)c2)c2c(O)nc(SC)n(CC)c2=O)c1=O	-1.71%
S=c1[nH]nc(-c2cccs2)n1/N=C/c1cccs1	0.68%
COC(=O)c1cn(C)c2ccc(S(=O)(=O)N3CC(C)CC(C)C3)cc2c1=O (stereo unspecified)	1.34%
COc1ccc(S(=O)(=O)NCC(c2ccco2)N2CCOCC2)cc1 (stereo unspecified)	0.48%
Clc1ccc(Cc2nnc(-c3cccs3)o2)cc1	-0.55%
CC(=O)c1ccccc1NC(=O)C1CC(=O)N(c2ccc3c(c2)OCCO3)C1 (stereo unspecified)	-0.26%
O=C(O)CC(Cc1ccccc1)C(=O)Nc1ccc([N+](=O)[O-])cc1 (stereo unspecified)	-4.38%
COc1cc(CO)ccc1OCC(=O)Nc1cccc2ccccc12	1.02%
O=C(CN1CCN(S(=O)(=O)c2ccc(F)cc2)CC1)Nc1ccccc1F	-1.4%
COc1cccc(NC(C)=[N+](C)CCNS(=O)(=O)c2ccc(Cl)cc2)c1	-3.14%
Cc1ccc2nc(/C(C#N)=C\c3ccc(OC(=O)c4cccs4)cc3)[nH]c2c1	-1.46%
COc1ccc(NC(=O)N2CCCC2C(=O)NCc2ccccc2Cl)cc1 (stereo unspecified)	-2.42%
O=C(COC(=O)COc1ccccc1F)Nc1cccc(S(=O)(=O)N2CCCCC2)c1	-3.69%
CCCCN1C(N)=NC[C@@H]1CC1CCCCC1	-3.87%
CCCSC1=C(C#N)C(c2ccccc2C)C(C(=O)OC)C(=O)N1 (stereo unspecified)	-0.63%
